Source: PubChem BioAssay AID1645860 (Buhrlage Lab, Dana-Farber Cancer Institute and Novartis …, 2021)
The whole screen tested about 47,000 compounds, of which about 2,500 (5.3%) were called active. The full list was thinned out, with actives kept by preference. Values without a mark were called inactive. Rule as the data show it: active = inhibition above about 30%; inactive = the rest. *1 amine or outer side, *2 acyl side, *3 side chain or, on linkers, in order; H or OH if unused. Where a SMILES comes first, the peptide text is derived from it. [ ]: non-standard residue; d: D form. ξ: configuration not given here. ξβ3hGly(undecyl) = CCCCCCCCCCCC(CC(=O)[*:2])N[*:1]

What follows are molecules tested against Ubiquitin carboxyl-terminal hydrolase 30 (Homo sapiens) (UniProt Q70CQ3) (assay: inhibitors of human USP30 deubiquitinase (AID 1645860)). Settings: purified USP30, Ub-rhodamine cleavage fluorescence; at 25 µM; active compounds read high.
Chain of Ubiquitin carboxyl-terminal hydrolase 30 (Homo sapiens) (Q70CQ3 whole entry, looked up): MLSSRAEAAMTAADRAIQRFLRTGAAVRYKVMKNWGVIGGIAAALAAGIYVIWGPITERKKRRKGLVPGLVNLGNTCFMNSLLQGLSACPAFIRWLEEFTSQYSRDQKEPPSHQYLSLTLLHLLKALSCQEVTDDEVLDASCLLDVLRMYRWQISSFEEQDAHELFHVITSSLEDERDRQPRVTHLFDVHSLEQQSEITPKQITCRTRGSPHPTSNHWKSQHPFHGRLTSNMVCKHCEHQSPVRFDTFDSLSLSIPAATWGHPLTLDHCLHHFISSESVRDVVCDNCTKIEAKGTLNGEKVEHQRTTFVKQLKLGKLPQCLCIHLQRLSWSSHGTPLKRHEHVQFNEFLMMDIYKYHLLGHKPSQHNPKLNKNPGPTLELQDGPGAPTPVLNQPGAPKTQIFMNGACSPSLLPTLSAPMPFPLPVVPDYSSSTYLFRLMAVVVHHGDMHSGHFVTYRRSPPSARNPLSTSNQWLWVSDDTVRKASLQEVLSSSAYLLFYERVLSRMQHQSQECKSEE
`O=C(c1ccc(N2CCCC2)nn1)N1CCN(c2ccccn2)CC1` gave an inhibition of 3.65%. `CCCCCCCCCCCC1CC(=O)NC(CC(N)=O)C(=O)NC(Cc2ccc(O)cc2)C(=O)NC(CC(N)=O)C(=O)NC(CCC(N)=O)C(=O)N2CCCC2C(=O)NC(CC(N)=O)C(=O)NC(CO)C(=O)N1` (stereo not drawn) (cyclo([ξβ3hGly(undecyl)]NYNQPNS); configuration not given here) was tested, and the inhibition was -32.4%. In the case of `CNc1cc(C)nc(C2CN(C(=O)c3ccnn3C(C)C)CCO2)c1` (stereo not drawn), the inhibition is reported as 15.8%. `CCN(CC)c1ccc(C2C3=C(CC(C)(C)CC3=O)Nc3ccccc3N2C(=O)Cc2ccccc2)cc1` (stereo not drawn) was tested, and the inhibition was -64.2%. `O=C(NCc1ccc2c(c1)OCO2)C1=CCN(Cc2ccccc2)CC1` was tested, and the inhibition was -38.4%. For `CC(C)Cc1cc(-c2nn3c(-c4ccccc4Cl)nnc3s2)n[nH]1`, the inhibition was 40.6% (active). Molecule `COc1cc2[nH]c(=O)n(Cc3ccc(C(=O)N4CCN(c5ccccn5)CC4)cc3)c(=O)c2cc1OC` has an inhibition of 9.66%. Work on `CC(=O)Nc1ccc(C(=O)NCCn2c(C)nc3ccccc32)cc1` yielded an inhibition of 27.4%. With `O=S(=O)(Nc1cccc(O)c1)c1ccc2oc3ccc(S(=O)(=O)Nc4cccc(O)c4)cc3c2c1` the inhibition was 42.9% (active). `O=C(C1CCCN(S(=O)(=O)c2ccc(Cl)cc2)C1)N1CCOCC1` (stereo not drawn) gave an inhibition of 25.3%. Molecule `O=C(Cn1c(-c2nc(-c3ccc(F)cc3)no2)cccc1=O)N1CCCC1` has an inhibition of 11.4%. For `Cc1cccc(NC(=O)Nc2ccc3c(c2)N(S(=O)(=O)c2ccccc2)CC3)c1C`, the inhibition was 30.5% (active). For `O=C(Cc1ccccc1)N1CCN(c2ccc(N3CCCC3)nn2)CC1`, the inhibition was -15.8%. `CC(C)Cc1cc(C(=O)N2CCOC(c3nccnc3N)C2)n(C)n1` (stereo not drawn) was tested, and the inhibition was 10.1%. `CC(=O)N1C[C@H]2C3(CCN(C(=O)c4cc(C)on4)CC3)CC[C@@]2(C(=O)N(C)C)C1` gave an inhibition of 0.149%. `Cc1cc2c(cc1S(=O)(=O)N1CCC(C(=O)N(C)Cc3ccco3)CC1)OCC(=O)N2` was tested, and the inhibition was 26.1%. Molecule `Cc1nc(-c2cnccn2)n(CC(=O)Nc2ccc(F)cc2)c(=O)c1C` has an inhibition of 2.83%. For `COc1cc(C(=O)Nc2ccc(-c3nc4cnccc4o3)cc2)cc(OC)c1OC`, the inhibition was 14.2%. With `CSc1cccc(NC(=O)CCc2ccc3nc[nH]c3c2)c1` the inhibition was -0.451%. For `Cc1ccc(S(=O)(=O)NCc2c(-c3ccccc3)c3cc(C)ccc3[nH]c2=O)cc1`, the inhibition was -9.29%. In the case of `Cc1ccccc1-c1nc(-c2cccc(OCC(=O)N3CCOCC3)c2)no1`, the inhibition is reported as 44.8% (active). For `O=C(CCN1C(=O)c2cccnc2Sc2ccccc21)Nc1cc(F)ccc1F`, the inhibition was 14.9%. For `CC(CCc1ccccc1)NCc1c(C(=O)O)n(Cc2ccccc2F)c2ccccc12` (stereo not drawn), the inhibition was 33.3% (active).
